# Measured values: the OligoGym collection
# Target: PECR
# Assay: pooled miR-30 sensor sort-seq; sequence = guide strand
# Details: shRNA
# Note: reference of the scale not given here.
row,Sequence,sensor-assay potency score (higher = more potent)
1,TTTGACAACAGAAAGGTCCCCT,0.815
2,TATGGGAATGACTCGTGCCTGC,-0.624
3,TTCCATACCAACTATAAGCTTT,-0.179
4,TCTGGGAATAAATAACTCCAGG,-1.4
5,TTGATCCGTATTCCACTGCAGG,-0.697
6,TTCAATCTCTCCAACTTACGGG,0.0068
7,TCAATCTCTCCAACTTACGGGA,-0.32
8,TTAAAGGTCTCCTTCATCTTTT,-0.272
9,TAAACTGCTTTGCACATGTAGA,-1.07
10,TAGAACTGATGTGTTCAGCAGG,-0.616
11,TTCATCTTTTTGACAACAGAAA,-1.6
12,TAGTTCTCCACAGCAGTCTGGG,-0.504

# Target: PEG10
# Assay: as above
# Details: shRNA
row,Sequence,sensor-assay potency score (higher = more potent)
1,TCTTTCTTTTTCTTCCTGCGTC,-0.141
2,TTCTCTGGGAGGTCTTCTGGGC,-0.944
3,TTTGGCAACCTCTCGCCTCTGA,-0.158
4,TTCCACTTGCTCTCGAAGGGTG,-0.417
